Reference: PubChem BioAssay AID743382 (National Center for Advancing Translational Sciences (NCATS), 2014)
Active and inactive are the calls of the source. The call rests on the fitted dose curve.

Experiment: qHTS for Inhibitors of PI5P4K: BT474 Cell Proliferation Assay for Probe SAR
Conditions: CellTiter-Glo ATP luminescence, 72 h
Source text: In addition to finding PI5P, we discovered the type II phosphatidylinositol 5-phosphate 4-kinase (PI5P4K) family (alpha, beta, gamma isoforms) that catalyze the conversion of PI5P to PI(4,5)P2. Alternatively, PI(4,5)P2 can also be synthesized through phosphatidylinositol-4-phosphate (PI4P) by the type I phosphatidylinositol 4-phosphate 5-kinases (PI4P5K). These PI5P4K enzymes therefore represent one way by which cells can regulate endogenous PI5P levels and play important roles in insulin signaling and in stress responses. […] A qHTS PI5P4K-alpha ADP-Glo assay was developed to identify specific modulators of human PI5P4K, phosphatidylinositol-5-phosphate 4-kinase (Type II PIPK). […]
BT474 cells were cultured in DMEM with 10% FBS and plated in 1536-well white solid-bottom tissue-culture treated plates at a density of 500 cells per 5 microL well. […] After 72 hours of incubation at 37 degrees C 5% CO2 the level of ATo was measured using the Cell Titer Glo luciferase-coupled ATP detection system from Promega. This assays monitors cells by quantitating the amount of ATP present by luciferase, which in the presence of ATP converts pro-luciferin into the luminescent luciferin product. A compound that inhibits cell proliferation would result in a decrease in luminescence. […] The luminescence was read on a Viewlux (Perkin Elmer) plate reader.
In the case of O=C1Nc2ccc(C(=O)c3ccco3)cc2/C1=C/c1cc(Cl)c(O)c(Cl)c1, the Potency was 10.5 µM (active).
